Drawing on the antibiotic and cytotoxicity screens of Wong et al. (2023), this text covers cytotoxicity call for 61 compounds.

About 1,500 (3.8%) of roughly 39,000 compounds were called active. The entries come from a sample that favours actives as a whole.

The test deals with HSkMC (human skeletal muscle cells). The experiment in a line: cytotoxicity call (relative viability < 0.9). Conditions: 10 µM.
Turning to `C[C@H](CO)N1C[C@H](C)[C@H](CN(C)C(=O)NC2CCCCC2)Oc2ccc(NS(C)(=O)=O)cc2CC1=O`, the cytotoxicity call was “inactive”.

Take `COc1ccc(S(=O)(=O)Nc2cccc3c2O[C@@H](CN(C)C(=O)Nc2c(C)noc2C)[C@@H](C)CN([C@H](C)CO)C3=O)cc1`: the cytotoxicity call is “inactive”.

Consider `C[C@H]1CN([C@@H](C)CO)C(=O)c2cc(NC(=O)CCCN(C)C)ccc2O[C@H]1CN(C)Cc1ccc2c(c1)OCO2`, for which the cytotoxicity call was “inactive”.

Consider `Cc1noc(C)c1S(=O)(=O)Nc1cccc2c1O[C@@H](CN(C)C(=O)Nc1ccc3c(c1)OCO3)[C@@H](C)CN([C@@H](C)CO)C2=O`, for which the cytotoxicity call is “inactive”.

As for `C[C@@H]1CN([C@@H](C)CO)C(=O)c2cccc(NC(=O)Nc3cccc4ccccc34)c2O[C@@H]1CN(C)Cc1ccc(Cl)c(Cl)c1`, the cytotoxicity call was “inactive”.

In the case of `CO[C@H]1CN(C)C(=O)c2cc(NC(=O)NC3CCCCC3)ccc2OC[C@H](C)N(CCc2ccccc2)C[C@@H]1C`, the cytotoxicity call was “inactive”.

`C[C@@H]1CCCCO[C@@H](CN(C)Cc2ccc3c(c2)OCO3)[C@@H](C)CN([C@H](C)CO)C(=O)c2cc(NS(=O)(=O)c3ccccc3)ccc2O1`: the cytotoxicity call is “inactive”.

As for `COc1ccc([Si](C)(C)[C@H]2[C@H](CC(=O)N(CCO)Cc3ccccc3)O[C@@]3(C(=O)N(C)c4c(Br)cc(C)cc43)[C@@H]2C)cc1`, the cytotoxicity call is “inactive”.

In the case of `C[C@H]1CN([C@@H](C)CO)S(=O)(=O)c2ccc(C#CC3CC3)cc2O[C@H]1CN(C)Cc1ccc(F)cc1`, the cytotoxicity call was “inactive”.

In the case of `NS(=O)(=O)c1ccc2c(c1)COC2`, the cytotoxicity call was “inactive”.

Consider `Nc1cc(Cl)ncn1`, for which the cytotoxicity call was “inactive”.

Take `Cc1ccc(S(=O)(=O)Nc2ccc3c(c2)C(=O)N([C@H](C)CO)C[C@H](C)[C@@H](CN(C)S(C)(=O)=O)O3)cc1`: the cytotoxicity call is “inactive”.

For the compound `C[C@H](CO)N1C[C@H](C)[C@H](CN(C)Cc2ccc(-c3ccccc3)cc2)Oc2ccc(NS(=O)(=O)c3ccccc3)cc2C1=O`, the cytotoxicity call was “inactive”.

Turning to `CC(=O)[C@]1(O)Cc2c(O)c3c(c(O)c2[C@@H](O[C@@H]2C[C@@H](N)[C@H](O)[C@@H](C)O2)C1)C(=O)c1c(O)cccc1C3=O`, the cytotoxicity call is “active”.

For `C[C@@H]1CCCCO[C@@H](CN(C)Cc2ccncc2)[C@H](C)CN([C@H](C)CO)C(=O)c2cc(NC(=O)Nc3ccc(C(F)(F)F)cc3)ccc2O1`, the cytotoxicity call was “inactive”.

Consider `COc1ccccc1CNC(=O)C[C@H]1C[C@@H]2c3cc(NC(=O)NC4CCCC4)ccc3O[C@@H]2[C@@H](CO)O1`, for which the cytotoxicity call was “inactive”.

As for `COc1ccc(S(=O)(=O)Nc2ccc3c(c2)C(=O)N([C@H](C)CO)C[C@@H](C)[C@@H](CN(C)Cc2ccc(Oc4ccccc4)cc2)O3)cc1`, the cytotoxicity call is “inactive”.

As for `C[C@@H]1CCCCO[C@@H](CN(C)Cc2ccc(C(F)(F)F)cc2)[C@H](C)CN([C@@H](C)CO)C(=O)c2cc(NC(=O)CCC(F)(F)F)ccc2O1`, the cytotoxicity call is “inactive”.

Take `COc1ccc(NC(=O)Nc2ccc3c(c2)CC(=O)N([C@@H](C)CO)C[C@@H](C)[C@H](CN(C)Cc2ccc(Cl)c(Cl)c2)O3)cc1`: the cytotoxicity call was “inactive”.

As for `C[C@@H]1CN([C@H](C)CO)C(=O)CCCn2cc(nn2)CO[C@@H]1CN(C)S(=O)(=O)c1cccc(C#N)c1`, the cytotoxicity call is “inactive”.

Turning to `C[C@@H]1CCCCO[C@@H](CN(C)C(=O)Nc2ccc(C(F)(F)F)cc2)[C@@H](C)CN([C@H](C)CO)C(=O)c2cc(NC(=O)CCCCCC(=O)Nc3ccccc3N)ccc2O1`, the cytotoxicity call is “inactive”.

Consider `C[C@@H]1CN([C@H](C)CO)C(=O)c2cc(NC(=O)Nc3ccc(C(F)(F)F)cc3)ccc2O[C@H]1CN(C)S(=O)(=O)c1ccc(Cl)cc1`, for which the cytotoxicity call is “inactive”.

On to `C[C@H](CO)N1C[C@H](C)[C@@H](CN(C)CC2CC2)OCCCC[C@H](C)Oc2ccc(NC(=O)Nc3ccc(C(F)(F)F)cc3)cc2C1=O`, for which the cytotoxicity call is “inactive”.

Turning to `C[C@@H]1CN([C@H](C)CO)C(=O)Cc2cc(NC(=O)c3ccncc3)ccc2O[C@@H]1CN(C)Cc1ccc(-c2ccccc2)cc1`, the cytotoxicity call was “active”.

Take `C[C@H]1CN([C@@H](C)CO)C(=O)c2cccc(NC(=O)Nc3ccc(F)cc3)c2O[C@H]1CN(C)Cc1ccc(-c2ccccc2)cc1`: the cytotoxicity call was “inactive”.

With `Cc1ccc2c(c1)c1nc3ccccc3nc1n2Cc1ccccc1`, the cytotoxicity call is “inactive”.

As for `CC(C)Oc1cccc(-n2c(CCc3c[nH]c4ccc(Br)cc34)nc3ccccc3c2=O)c1`, the cytotoxicity call was “active”.

`COc1ccc(cc1)CN1CC[C@]2(CC1)CN([C@@H](CO)c1[nH]c3cc(ccc3c12)OC)C(=O)CN(C)C`: the cytotoxicity call is “inactive”.

As to `COc1ccc2c3c([nH]c2c1)[C@@H](CO)N(C[C@]13CCN(CC1)Cc1ccccc1OC)C(=O)Nc1ccc(cc1)F`, the cytotoxicity call is “inactive”.

Take `Cn1cc(C(F)(F)F)ccc1=S`: the cytotoxicity call is “inactive”.

In the case of `Cc1ccc(S(=O)(=O)Nc2ccc3c(c2)C(=O)N([C@@H](C)CO)C[C@H](C)[C@@H](CN(C)Cc2ccc(C(F)(F)F)cc2)OCCCC[C@H](C)O3)cc1`, the cytotoxicity call is “active”.

`Nc1ncnc2c1ncn2[C@@H]1O[C@H](CO)[C@@H](O)[C@H]1O`: the cytotoxicity call is “inactive”.

Take `O=C(CN1CCOCC1)NCC[C@@H]1CC[C@@H](NC(=O)c2ccccc2F)[C@@H](CO)O1`: the cytotoxicity call is “active”.

For `C[C@H](CO)N1C[C@H](C)[C@H](CN(C)C(=O)Nc2cccc3ccccc23)Oc2ccc(NC(=O)Nc3ccccc3)cc2C1=O`, the cytotoxicity call is “inactive”.

On to `C=C1CCC=C(C)CCC2C1CC2(C)C.O` (single isomer, unassigned; (-)) [(-)E-CARYOPHYLLENE hydrate ], for which the cytotoxicity call is “inactive”.

Take `C[C@@H]1CN([C@@H](C)CO)C(=O)Cc2cc(NS(=O)(=O)c3ccc(F)cc3)ccc2O[C@H]1CN(C)Cc1ccc(Cl)c(Cl)c1`: the cytotoxicity call was “inactive”.

As for `C[C@H](CO)N1C[C@H](C)[C@H](CN(C)C(=O)Nc2ccc(C(F)(F)F)cc2)Oc2c(NC(=O)Nc3ccccc3)cccc2C1=O`, the cytotoxicity call was “inactive”.

As to `Cc1cc(O)n(C[C@H]2CCCO2)c(=O)c1C#N`, the cytotoxicity call was “inactive”.

In the case of `C=CCC[C@@H](Cc1ccc(F)cc1)C(=O)O[C@H](CNC(=O)[C@@H](CC=C)CC(=O)N(CCO)Cc1ccccc1)c1ccccc1`, the cytotoxicity call is “active”.

In the case of `C[C@H](O)C#Cc1ccc2c(c1)O[C@H](CN(C)C(=O)CN(C)C)[C@H](C)CN([C@@H](C)CO)S2(=O)=O`, the cytotoxicity call was “inactive”.

For the compound `COc1ccc(CN(C)C[C@@H]2OCCCC[C@@H](C)Oc3ccc(NC(=O)c4ccncc4)cc3C(=O)N([C@@H](C)CO)C[C@@H]2C)cc1`, the cytotoxicity call is “inactive”.

Consider `C[C@H](CO)N1C[C@H](C)[C@@H](CN(C)Cc2ccc(C(F)(F)F)cc2)Oc2ccc(NC(=O)Nc3ccc(F)cc3)cc2CC1=O`, for which the cytotoxicity call was “active”.

Consider `CSc1nc(=O)c(C)n[nH]1`, for which the cytotoxicity call is “inactive”.

As to `Nc1ncnc2c1c(I)cn2[C@H]1O[C@@H](CO)[C@@H](O)[C@@H]1O`, the cytotoxicity call is “inactive”.

In the case of `C[C@@H]1CCCCO[C@@H](CN(C)Cc2ccc(Cl)c(Cl)c2)[C@@H](C)CN([C@H](C)CO)C(=O)c2cc(NS(=O)(=O)c3ccc(Cl)cc3)ccc2O1`, the cytotoxicity call was “inactive”.

Turning to `CCCN(C)C[C@H]1OCCCC[C@@H](C)Oc2ccc(NC(=O)Nc3ccc(F)cc3)cc2C(=O)N([C@@H](C)CO)C[C@H]1C`, the cytotoxicity call is “inactive”.

On to `C[C@H]1CN([C@@H](C)CO)C(=O)c2cc(NC(=O)Nc3ccc(C(F)(F)F)cc3)ccc2O[C@@H]1CN(C)Cc1ccc(Oc2ccccc2)cc1`, for which the cytotoxicity call is “inactive”.

With `C[C@@H]1CN([C@H](C)CO)C(=O)c2cccc(NC(=O)Nc3ccccc3)c2O[C@H]1CN(C)Cc1ccc(Cl)c(Cl)c1`, the cytotoxicity call was “inactive”.

With `C[C@@H]1CN([C@@H](C)CO)C(=O)c2cc(NC(=O)Nc3ccc(F)cc3)ccc2O[C@@H]1CN(C)Cc1ccc(C(F)(F)F)cc1`, the cytotoxicity call was “active”.

On to `COc1ccc(NC(=O)N(C)C[C@H]2OCCCC[C@H](C)Oc3ccc(NC(=O)c4ccccc4)cc3C(=O)N([C@@H](C)CO)C[C@@H]2C)cc1`, for which the cytotoxicity call was “inactive”.

For the compound `C[C@H]1CCCCO[C@@H](CN(C)C(=O)c2ccccc2)[C@@H](C)CN([C@@H](C)CO)C(=O)c2cc(NC(=O)Nc3ccc(C(F)(F)F)cc3)ccc2O1`, the cytotoxicity call was “inactive”.

For the compound `O=C(C[C@H]1C[C@H]2c3cc(NS(=O)(=O)c4ccc(F)cc4)ccc3O[C@H]2[C@@H](CO)O1)NC1CCCCC1`, the cytotoxicity call is “inactive”.

On to `C[C@@H]1CN([C@H](C)CO)C(=O)c2cc(NC(=O)Cc3ccccc3)ccc2O[C@@H]1CN(C)C(=O)Nc1ccc(C(F)(F)F)cc1`, for which the cytotoxicity call is “inactive”.

On to `C[C@H]1CN([C@@H](C)CO)C(=O)c2cc(NC(=O)Nc3ccc(C(F)(F)F)cc3)ccc2O[C@H]1CN(C)S(=O)(=O)c1ccc(Cl)cc1`, for which the cytotoxicity call was “inactive”.

`COc1ccc(CN(C)C[C@H]2Oc3c(NC(=O)Nc4ccc(C(F)(F)F)cc4)cccc3C(=O)N([C@H](C)CO)C[C@H]2C)cc1`: the cytotoxicity call was “inactive”.

Regarding `Cc1ccc(S(=O)(=O)Nc2ccc3c(c2)C(=O)N([C@H](C)CO)C[C@H](C)[C@H](CN(C)S(=O)(=O)c2ccccc2)O3)cc1`, the cytotoxicity call is “inactive”.

With `Cc1noc(C)c1S(=O)(=O)Nc1ccc2c(c1)C(=O)N([C@@H](C)CO)C[C@H](C)[C@@H](CN(C)S(=O)(=O)c1cn(C)cn1)O2`, the cytotoxicity call was “inactive”.

As for `COc1ccccc1CN(C)C[C@@H]1OCc2ccccc2-c2c(n(C)c3ccccc23)C(=O)N([C@@H](C)CO)C[C@H]1C`, the cytotoxicity call was “inactive”.

Turning to `C[C@H]1CN([C@@H](C)CO)C(=O)c2cc(NC(=O)Nc3cccc4ccccc34)ccc2O[C@@H]1CN(C)Cc1ccc(Oc2ccccc2)cc1`, the cytotoxicity call is “inactive”.

As to `CCS(=O)(=O)Nc1ccc2c(c1)C(=O)N(C)C[C@@H](OC)[C@@H](C)CN(Cc1nccs1)[C@@H](C)CO2`, the cytotoxicity call is “inactive”.

For the compound `C[C@H]1CN([C@@H](C)CO)C(=O)c2cc(NC(=O)Cc3cn(C)c4ccccc34)ccc2O[C@@H]1CN(C)Cc1ccc(C(=O)Nc2ccccc2N)cc1`, the cytotoxicity call was “active”.
